CtBP-E1A inh = inhibitors of CtBP/E1A interaction | AlphaScreen GST-E1A/His-CtBP binding, 1536-well; stronger effect = lower value | activity change, % (no concentration beside the values) | hit rate 0.49% among 340,000 | AID 651724; in the data active means activity change below about -65%; inconclusive means mostly about -30% to -63%; further: on the % scale 0 is the no-effect control and ±100 the full control effect
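Homogeneous bead-based format: GST-tagged E1A captured on glutathione donor beads, His-tagged CtBP on nickel acceptor beads; compounds precede bead addition by 2 h at 37 °C.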
TGFb SMAD3 inh = blocks TGF-b signaling | HepG2 CAGA-GFP TGF-b/SMAD3 reporter, GFP fluorescence, 18 h; TGF-beta stimulated, 500 pg/mL final | Potency, µM (titrated, usually from 46.1 µM), for the others: at the top dose activity, negative = inhibition, hits mostly inhibitors | hit rate 1.2% among 410,000; further: potency means the concentration at half of the fitted maximal effect; on the % scale 0 is the no-effect control and ±100 the full control effect; nearly all actives have a fitted effect of over 65% in size
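Using HEPG2 CAGA-GFP reporter cells at 1000 cells/well, we pinned test compounds, stimulated with recombinant TGF-beta (500 pg/mL final) and measured total well GFP after 18 h.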
ATXN2 expr inh = reduces ATXN2 reporter expression in HEK-293 cells | Potency, µM (highest dose often 57 µM), for the others: at the highest dose activity change, negative = inhibition, usual class: inhibitors | AID 1745845 | HEK-293 ATXN2-luciferase reporter, luminescence, 24 h | hit rate 0.72% among 360,000; further: potency means the concentration at half of the fitted maximal effect; on the % scale 0 is the no-effect control and ±100 the full control effect; nearly all actives have a fitted effect of over 55% in size
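qHTS (up to 57 uM final) was run with 24 h compound exposure of reporter cells at 37 °C. Each well was multiplexed: SteadyGlo luminescence measured ATXN2-luciferase expression after a fluorogenic Gly-Phe-AFC viability readout (25 uM final).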
S2 tox = cell viability loss in ATXN counter-screen | Potency, µM (titrated, usually from 56.7 µM), usual class: cytotoxic | S2 cells (HEK-293 line with an ATXN2-luciferase reporter) viability, CellTiter-Fluor protease fluorescence, 24 h | hit rate 0.49% among 400,000; further: potency means the concentration at half of the fitted maximal effect; nearly all actives have a fitted effect of over 40% in size
HepG2 viability = kills HepG2 cells in TGF-b inhibitor counter-screen; HepG2 CAGA-GFP viability, ATP luminescence, 18 h; Potency, µM (highest dose often 46.1 µM), for inactives: at the top dose activity change, negative = cytotoxicity, usual class: cytotoxic; hit rate 0.76% among 410,000; further: potency means the concentration at half of the fitted maximal effect
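HepG2 CAGA-GFP cells (1000/well, DMEM with 1% FBS) received compound, then TGF-beta at 500 pg/mL final, and were incubated 18 hours at 37 degrees C. Viability was read by CellTiter-Glo luminescence. Media-only wells were set as complete cell-killing and DMSO as no toxicity.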
Six1-Eya2 inh = blocks human Six1 binding to Eya2; Q15475+O00167; AlphaScreen GST-Six1/His-Eya2 binding, biochemical; stronger effect = lower value; activity change, % (test concentration not listed); hit rate 0.56% among 360,000; in the data active means activity change below about -65%; inconclusive means mostly about -30% to -63%; further: on the % scale 0 is the no-effect control and ±100 the full control effect
Target sequence (O00167 whole entry, looked up): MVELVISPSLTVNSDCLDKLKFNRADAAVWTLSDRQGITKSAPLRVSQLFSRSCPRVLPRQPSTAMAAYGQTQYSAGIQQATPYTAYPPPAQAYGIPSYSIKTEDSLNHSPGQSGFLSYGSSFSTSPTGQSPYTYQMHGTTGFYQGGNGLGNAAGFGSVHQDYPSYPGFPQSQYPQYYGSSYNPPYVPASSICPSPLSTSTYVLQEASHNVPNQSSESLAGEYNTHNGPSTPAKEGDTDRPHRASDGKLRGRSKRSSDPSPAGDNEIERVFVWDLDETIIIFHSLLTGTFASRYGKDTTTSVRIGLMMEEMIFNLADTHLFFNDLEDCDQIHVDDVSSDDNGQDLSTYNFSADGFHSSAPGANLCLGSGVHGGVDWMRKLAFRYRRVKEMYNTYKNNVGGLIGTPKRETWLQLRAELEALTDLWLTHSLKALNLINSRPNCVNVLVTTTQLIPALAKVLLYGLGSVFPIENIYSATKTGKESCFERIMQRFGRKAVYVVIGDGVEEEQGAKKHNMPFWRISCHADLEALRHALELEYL
Target sequence (Q15475 whole entry, looked up): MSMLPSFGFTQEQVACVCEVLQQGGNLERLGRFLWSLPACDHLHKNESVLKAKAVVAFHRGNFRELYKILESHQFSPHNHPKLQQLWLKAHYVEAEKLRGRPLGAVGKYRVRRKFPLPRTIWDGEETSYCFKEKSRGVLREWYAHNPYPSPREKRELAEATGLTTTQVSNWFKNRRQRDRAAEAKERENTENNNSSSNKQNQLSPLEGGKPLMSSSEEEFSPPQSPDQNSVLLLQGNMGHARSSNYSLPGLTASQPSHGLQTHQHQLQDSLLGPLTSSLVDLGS
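GST-Six1 + His-Eya2 (5X stock: 250/500 nM); Tris pH 8.0, 300 mM NaCl, 0.05% BSA, 0.02% Tween 20; GSH donor/Ni acceptor beads; 1 h 37 °C dark; AlphaScreen readout.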
* hit, by the source's call; i = inactive; ? = inconclusive; nt = no result shown; ! = a repeat was not active; [ ] = another dose, or the depositor's remark. Only some compounds are listed: those with a hit (about 2.8% of all), similar ones and a draw of the others. Unless noted, the call rests on the fitted dose curve; in most records, active means well fitted curve in the direction sought with a large enough effect; inconclusive means small, poorly fitted or top-dose-only effect, or another doubt; inactive means no such curve, though single readings can be large; an effect the other way counts as inactive or inconclusive.

SMILES	CtBP-E1A inh	TGFb SMAD3 inh	ATXN2 expr inh	S2 tox	HepG2 viability	Six1-Eya2 inh
CN(C)c1ccc(N=C/C=C2/N(C)c3ccccc3C2(C)C)cc1	nt	?	nt	?	-50%	-68*
COc1ccc2c(c1)c1c(c(=O)n(-c3cccc(C)c3)c(=O)n1CC(=O)NCC1CCCO1)n2C (configuration not stated)	nt	22%	-4%	?	0%	nt
CCN(CC)C(=O)[C@H]1C[C@H](CC(=O)NCCCN(C)C)C(=O)N2CCc3c([nH]c4ccc(Cl)cc34)[C@]12C	0	?	0%	i	-42%	-7
O=C(NC(Cc1c[nH]c2ccccc12)C(=O)Nc1ccc(F)c([N+](=O)[O-])c1)c1cccs1 (configuration not stated)	-8	0%	-37%	?	11%	-14
COc1ccc(NC(=O)CN2C(=O)CSc3ccc(S(=O)(=O)N(C)C)cc32)cc1Cl	nt	-45%	3%	i	-1%	nt
O=C(N/N=C/c1ccccc1C(=O)O)c1ccncc1	0	1%	4%	i	-20%	6
COc1ccccc1CNS(=O)(=O)c1ccc2[nH]c3c(c2c1)CCCCC3	nt	11µM*	0%	?	-57%	nt
Cc1cc(O)c(CN2CCN(c3ccccc3)CC2)c2oc(=O)cc(C)c12	nt	nt	nt	nt	9%	nt
Nc1cc2nc3ccccc3oc-2cc1=O	?	?	-15%	?	4.5µM*	-26
O=C(CCCOc1ccc(Cl)cc1)N1CCCCC1	-6	-11%	38%	i	-20%	1
Oc1ccc(/C=N/Nc2ccnc3cc(Cl)ccc23)cc1O	?	?	?	32µM*	-41%	-30
O=C(O)CCCN1C(=O)/C(=C\c2ccco2)SC1=S	-5	5%	-16%[11.3 µM]	i	-18%	?
CC1CCCC(n2c(=S)[nH]c3ccccc3c2=O)C1C (configuration not stated)	-3	14µM*	-27%	?	-70%	-1
CC1(C)C=Cc2c(c3c(c4c(=O)c(-c5ccc(O)cc5)coc24)OC(C)(C)CC3)O1	-14	14µM*	?	nt	-83%	1
Cc1c(CCCN)c2ccccc2n1Cc1ccccc1	?	?	?	?	16µM*	-26
CCOC(=O)C1=CN(Cc2cccc(F)c2)S(=O)(=O)NC1c1ccc2ccccc2c1 (configuration not stated)	-2	13µM*	-15%	i	-11%	-1
CCN1CCN(Cc2ccc(NC(=O)c3cc(NC(=O)c4cc5cccc(OC)c5o4)cc(OC)c3)cc2C(F)(F)F)CC1	-11	?	8.9µM*!	16µM*	18µM*!	-8
COC(=O)c1ccc(OC(=O)/C=C/c2ccco2)cc1	-93*	0%	0%	i	-4%	-85*
COc1ccc(OC)c(Nc2nc(NCCO)c3ccccc3n2)c1	-12	-21%	-15%	?	-15%	-18
CCN(CC)C(=O)[C@H]1CC(CC(=O)NCCC2=CCCCC2)C(=O)N2CCc3c([nH]c4ccc(OC)cc34)[C@]12C (some centres not stated)	-4	?	-8%	i	5%	-2
CCCCn1c(N)c(N(CCOC)C(=O)C2CCN(c3ncnc4sc(C)c(C)c34)CC2)c(=O)[nH]c1=O	-90*	2%	-1%	i	12%	2
CCC(CC)C(=O)N1CCc2cc(OC)c(OC)cc2C1COc1ccccc1OC (configuration not stated)	nt	-5%	-6%	i	-23%	nt
CCS(=O)(=O)c1ncc(Cl)c(C(=O)NCc2ccccc2)n1	nt	nt	nt	nt	-108%	nt
Cc1ccc(S(=O)(=O)c2cc3cc(C(=O)Nc4ccc(C)cc4C)ccc3oc2=O)cc1	nt	5%	15%	i	0%	nt
CN(C)CCNC(=O)c1cccc2nc3cccc(F)c3nc12	-15	?	8.9µM*	?	-78%	-11
SMILES	CtBP-E1A inh	TGFb SMAD3 inh	ATXN2 expr inh	S2 tox	HepG2 viability	Six1-Eya2 inh
Cc1ccc(S(=O)(=O)N2CC3(O)CN(C(=O)OC(C)C)N(C(=O)OC(C)C)CC3(OC(=O)NCC3CCCCC3)C2)cc1 (configuration not stated)	5	?	?	14µM*	-26%	-1
O=C(CNC(=O)c1ccccc1Cl)N/N=C/c1ccc([N+](=O)[O-])s1	-12	13µM*	-30%[11.3 µM]	i	10µM*	-2
Cc1ccccc1CN1C(=O)C(O)(CC(=O)c2cccc(Br)c2)c2ccccc21 (configuration not stated)	nt	13µM*	nt	nt	13µM*	nt
CCCCn1c(=O)c2oc3ccccc3c2n(CC(=O)Nc2cccc(Cl)c2C)c1=O	nt	-21%	nt	nt	4%	nt
Cc1ccccc1Nc1cc(C(=O)NCCCN2CCN(c3cccc(Cl)c3)CC2)c2ccccc2n1	nt	22µM*	?	?	-59%	nt
CCOc1ccccc1CNC(=O)c1cc2c(=O)n(Cc3cccnc3)ccc2nc1C	nt	-27%	8%	i	-15%	nt
CCOc1ccc(CNC(=O)c2cc3ccccn3n2)cc1OC	nt	5%	-8%	i	-15%	nt
Cn1c(=O)c2c(nc(NCc3ccco3)n2C/C=C/c2ccccc2)n(C)c1=O	-3	4µM*	?	?	-32%	-8
COC(CNC(=O)c1c[nH]c2ccc(S(=O)(=O)N3CCC4(CC3)OCCO4)cc2c1=O)OC	3	3.5µM*	-3%	i	-4%	-1
CSc1ncc2c(n1)-c1ccccc1N(Cc1ccc(Cl)cc1)S2(=O)=O	nt	0%	-6%	i	4%	nt
N#Cc1c(NCCN)nc(-c2ccco2)c2c1CCCC2	14	?	13µM*	i	-29%	2
CCOC(=O)c1ccc2c(c1)n(CC)c(/C=C/Nc1ccccc1)[n+]2CC	44	9%	?	11µM*	-28%	-8
CCOc1cc(CNCCCN2CCOCC2)cc(Br)c1OCC(=O)Nc1cccc(C(F)(F)F)c1	1	?	22µM*	nt	18µM*	3
CCN1C/C(=C/c2ccc(N3CCOCC3)cc2)C(=O)/C(=C/c2ccc(N3CCOCC3)cc2)C1	-2	7%	22µM*	nt	-40%	5
CC(C)(C)CC(=O)OCC(=O)[C@@]12OC(C)(C)O[C@@H]1C[C@H]1[C@@H]3CCC4=CC(=O)C=C[C@]4(C)[C@@]3(F)[C@@H](O)C[C@@]12C	nt	nt	nt	i	nt	nt

Screening results (PubChem)
